# Unmarked numbers belong to inactive results. Inconclusive results are not listed. Entries that show only a call come without a potency. The source made the active and inactive calls. Unless noted, the call rests on the fitted dose curve; in most records, active means well fitted curve in the direction sought with a large enough effect; inconclusive means small, poorly fitted or top-dose-only effect, or another doubt; inactive means no such curve, though single readings can be large; an effect the other way counts as inactive or inconclusive.
# Key:
# [1] = molecular target: Glucocorticoid receptor (Homo sapiens) (UniProt P04150); assay: GR-GFP Redistribution (AID 450;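 active means compounds whose dose series gives a full or clear partial fitted curve of increased nuclear translocation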; further: potency means the concentration at half of the fitted maximal effect); settings: U2OS GR-GFP nuclear translocation, laser cytometry, 2 h
# [2] = molecular target: Glucocorticoid receptor (Homo sapiens) (UniProt P04150); assay: GR-EFC Redistribution (AID 451; calls by dose curve; further: potency means the concentration at half of the fitted maximal effect); settings: CHO-K1 GR-EFC translocation, beta-gal luminescence, 2 h
# In short: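 Translocation of GR-ED fusion to nuclear EA restores b-gal, read by luminescence after 1 h room-temperature detection. Engineered CHO-K1 biosensor cells, 1,000/well, exposed 2 h at 37 C to titrations up to 46 uM final.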
# [3] = molecular target: Mitogen-activated protein kinase 10 (Mus musculus) (UniProt Q61831); assay: JNK3 AlphaScreen Assay (AID 530; active means well fitted curve in either direction with a large enough effect, not every such curve was filed as active;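 further: kinase came from lysate of stimulated human HepG2 cells; signal reports phosphorylation of biotinylated GST-cJun 1-79 at Ser73 with 10 µM ATP; series mostly up to about 57 µM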)
# In short: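 Kinase buffer: 20 mM Tris-HCl pH 7.6, 10 mM MgCl2, 1 mM DTT, 0.1 mM Na3VO4, 0.01% Tween-20; ATP 10 uM. Substrate biotin-GST-cJun(1-79), enzyme from activated HepG2 lysates. Detection by Ser73 phospho-antibody AlphaScreen.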
# [4] = molecular target: Cytochrome P450 3A4 (Homo sapiens) (UniProt P08684); assay: qHTS Assay for Activators of Cytochrome P450 3A4 (AID 885); further: nearly all actives have a fitted effect of over 65% in size
# In short: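 CYP3A4 activity: Luciferin-PPXE O-dealkylation, 25uM substrate, 200mM KPO4, RT throughout. Read-out is luciferase luminescence; higher values reflect activation.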
# [5] = molecular target: DNA dC->dU-editing enzyme APOBEC-3G (Homo sapiens) (UniProt Q9HC16); assay: qHTS for inhibitors of Vif-A3G interactions: Validation (AID 588379)
# In short: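 Yellow fluorescence (Ex 488, Em 500-530) of Vif-coexpressing HeLa A3G-eYFP cells, scanned by Acumen cytometer, reports blocked A3G degradation. Cells plated at 700/well overnight at 37 deg C before compound addition, then a further overnight compound incubation at 37 deg C.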
# Furin (Homo sapiens) = Furin (Homo sapiens) (UniProt P09958); assay: Furin counterscreen qHTS for Zika virus inhibitors (AID 1347149); further: nearly all actives have a fitted effect of over 70% in size; further: potency means the concentration at half of the fitted maximal effect
# In short: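 Counterscreen measures cleavage of 2 microM BOC-RVRR-AMC, below its ~15 microM Km, by 5 nM full-length human furin at pH 7.0 after a 15-min compound preincubation. Inhibition derives from the 15-min fluorescence increase at 37C.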
# [6] = tested on: Zika virus NS2B-NS3 protease; assay: Primary screen GU AMC qHTS for Zika virus inhibitors (AID 1347154); further: potency means the concentration at half of the fitted maximal effect; nearly all actives have a fitted effect of over 70% in size
# In short: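 Fluorogenic AMC-substrate cleavage by noncovalent NS2B-NS3 protease complex (25 nM, pH 8.0 Tris buffer with Tween 20) followed for 15 minutes at room temperature (~20% conversion). Percent inhibition from ex340/em450 signal change, fitted by 4-parameter Hill equation.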
# [7] = Confirmatory screen NINDS Rhodamine qHTS for Zika virus inhibitors (AID 1347161); further: nearly all actives have a fitted effect of over 60% in size; further: potency means the concentration at half of the fitted maximal effect
# In short: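 qHTS dose-response: 25 nM linked protease, pH 8.0 Tris/Tween buffer, cpd titration, 15 min RT preinc, 1.5 microM Rhod110 peptide, 15 min reaction (~15% conversion), Ex480/Em540; 4-parameter Hill fit.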
# [8] = Vero cells viability qHTS for Zika virus inhibitors (AID 1347167)
# In short: (§1)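 Luminescent ATP readout (CellTiter Glo) after 30 min at 37 degrees C gives viability; cells in DMEM + 4% FBS were treated 24 to 48 hours with compound, following overnight attachment.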
# [9] = HepG2 cells viability qHTS for Zika virus inhibitors (AID 1347168)
# In short: as §1
# [10] = molecular target: Rap guanine nucleotide exchange factor 3 (Homo sapiens) (UniProt O95398); assay: Confirmatory qHTS for antagonist of cAMP-regulated guanine nucleotide exchange factor 3 (EPAC1) (AID 1645880); further: nearly all actives have a fitted effect of over 55% in size
# In short: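 Released BODIPY-GDP fluoresces less than Rap1-bound BODIPY-GDP; the signal is followed at 480/540 nm at 5-min intervals over 30 min, after 5 min at room temperature. Reactions contain 100 nM EPAC1, 250 nM RAP1B-BODIPY-GDP and 50 uM GDP; results are normalized to ATA and DMSO.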
# [11] = molecular target: Rap guanine nucleotide exchange factor 3 (Homo sapiens) (UniProt O95398); assay: Confirmatory qHTS for agonist of cAMP-regulated guanine nucleotide exchange factor 3 (EPAC1) (AID 1645881);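 further: EPAC1 catalysed release of BODIPY-GDP from Rap1B seen as fluorescence loss; nearly all actives have a fitted effect of over 75% in size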
# [12] = molecular target: Rap guanine nucleotide exchange factor 4 (Homo sapiens) (UniProt Q8WZA2); assay: Confirmatory qHTS for antagonist of cAMP-regulated guanine nucleotide exchange factor 4 (EPAC2) (AID 1645885); further: nearly all actives have a fitted effect of over 25% in size
# [13] = Confirmatory screen GU Rhodamine qHTS for Zika virus inhibitors qHTS (AID 1347157); further: nearly all actives have a fitted effect of over 70% in size; further: potency means the concentration at half of the fitted maximal effect
# In short: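 A qHTS format was used, with compound concentrations ranging up to 114 microM. Each compound was preincubated with 25 nM NS2B-NS3 protease, and the substrate was then added at 1.5 microM. Curves were fitted with a 4-parameter Hill model.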
# [14] = tested on: Zika virus NS2B-NS3 protease (linked); assay: 384 well plate NINDS AMC confirmatory qHTS for Zika virus inhibitors (AID 1347163); further: nearly all actives have a fitted effect of over 50% in size; further: potency means the concentration at half of the fitted maximal effect
# In short: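 Enzyme (5, 30 or 60 nM final) first met test compounds for ~15 min. The AMC-tagged peptide Ac-VKTGKR-AMC followed at 30 microM. Fluorescence was then recorded at 25 min and scaled against no-enzyme and no-inhibitor wells.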
# [15] = ZIKV-mCherry secondary qHTS for Zika virus inhibitors (AID 1347158); further: top concentration of the series differs between compounds
# In short: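 This orthogonal imaging screen measured ZIKV-mCherry infection of Vero cells exposed to compound, MOI 1, 48-72 h. Percent infection came from segmented nuclei scored mCherry-positive above 3 SD of negative controls.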
# [16] = tested on: Zika virus NS2B-NS3 protease (linked construct); assay: 384 well plate NINDS Rhodamine confirmatory qHTS for Zika virus inhibitors (AID 1347164);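 further: fluorescence from protease cleavage of Ac-LKRR-rhodamine 110 substrate; potency means the concentration at half of the fitted maximal effect; nearly all actives have a fitted effect of over 65% in size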
# In short: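 Linked NS2B-NS3 protease (final 5, 30 or 60 nM) preincubated ~15 minutes with compounds, then 10 microM Ac-LKRR-Rhodamine 110 added. Fluorescence (485/538 nm) read after 25 minutes at room temperature, normalized to no-enzyme and no-inhibitor controls.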
# [17] = Tertiary RLuc qRT-PCR qHTS assay for Zika virus inhibitors (AID 1347169); further: top concentration of the series differs between compounds; nearly all actives have a fitted effect of over 55% in size
# In short: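 Vero cells (1,000/well) infected with recombinant ZIKV-RLuc (Cambodian) at MOI 1-2 after compound addition, 48-72 hrs at 37 degrees C. Live-cell Renilla luciferase substrate added; luminescence read after 1-1.5 hrs.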
# Sequence of Furin (Homo sapiens) (P09958 whole entry, looked up): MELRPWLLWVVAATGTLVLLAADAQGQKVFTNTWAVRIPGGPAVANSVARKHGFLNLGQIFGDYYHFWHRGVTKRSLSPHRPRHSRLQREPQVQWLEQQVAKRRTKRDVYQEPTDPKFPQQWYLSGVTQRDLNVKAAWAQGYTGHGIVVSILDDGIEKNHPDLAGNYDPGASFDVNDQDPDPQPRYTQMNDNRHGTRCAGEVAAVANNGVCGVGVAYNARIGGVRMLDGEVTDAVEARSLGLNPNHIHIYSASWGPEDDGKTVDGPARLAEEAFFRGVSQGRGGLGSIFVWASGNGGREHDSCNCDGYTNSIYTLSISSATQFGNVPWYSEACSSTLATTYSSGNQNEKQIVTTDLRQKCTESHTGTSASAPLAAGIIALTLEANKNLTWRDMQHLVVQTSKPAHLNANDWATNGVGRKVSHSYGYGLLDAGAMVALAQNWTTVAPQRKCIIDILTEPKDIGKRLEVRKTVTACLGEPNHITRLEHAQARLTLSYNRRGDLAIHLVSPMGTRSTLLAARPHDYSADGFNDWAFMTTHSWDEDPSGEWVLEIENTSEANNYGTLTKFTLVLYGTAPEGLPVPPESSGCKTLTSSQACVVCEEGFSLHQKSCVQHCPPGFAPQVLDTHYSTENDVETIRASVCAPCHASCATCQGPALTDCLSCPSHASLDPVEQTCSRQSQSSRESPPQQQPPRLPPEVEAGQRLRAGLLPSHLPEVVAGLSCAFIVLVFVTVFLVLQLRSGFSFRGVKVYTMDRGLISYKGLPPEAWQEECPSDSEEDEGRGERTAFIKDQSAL
# Sequence of Rap guanine nucleotide exchange factor 3 (Homo sapiens) (O95398 whole entry, looked up): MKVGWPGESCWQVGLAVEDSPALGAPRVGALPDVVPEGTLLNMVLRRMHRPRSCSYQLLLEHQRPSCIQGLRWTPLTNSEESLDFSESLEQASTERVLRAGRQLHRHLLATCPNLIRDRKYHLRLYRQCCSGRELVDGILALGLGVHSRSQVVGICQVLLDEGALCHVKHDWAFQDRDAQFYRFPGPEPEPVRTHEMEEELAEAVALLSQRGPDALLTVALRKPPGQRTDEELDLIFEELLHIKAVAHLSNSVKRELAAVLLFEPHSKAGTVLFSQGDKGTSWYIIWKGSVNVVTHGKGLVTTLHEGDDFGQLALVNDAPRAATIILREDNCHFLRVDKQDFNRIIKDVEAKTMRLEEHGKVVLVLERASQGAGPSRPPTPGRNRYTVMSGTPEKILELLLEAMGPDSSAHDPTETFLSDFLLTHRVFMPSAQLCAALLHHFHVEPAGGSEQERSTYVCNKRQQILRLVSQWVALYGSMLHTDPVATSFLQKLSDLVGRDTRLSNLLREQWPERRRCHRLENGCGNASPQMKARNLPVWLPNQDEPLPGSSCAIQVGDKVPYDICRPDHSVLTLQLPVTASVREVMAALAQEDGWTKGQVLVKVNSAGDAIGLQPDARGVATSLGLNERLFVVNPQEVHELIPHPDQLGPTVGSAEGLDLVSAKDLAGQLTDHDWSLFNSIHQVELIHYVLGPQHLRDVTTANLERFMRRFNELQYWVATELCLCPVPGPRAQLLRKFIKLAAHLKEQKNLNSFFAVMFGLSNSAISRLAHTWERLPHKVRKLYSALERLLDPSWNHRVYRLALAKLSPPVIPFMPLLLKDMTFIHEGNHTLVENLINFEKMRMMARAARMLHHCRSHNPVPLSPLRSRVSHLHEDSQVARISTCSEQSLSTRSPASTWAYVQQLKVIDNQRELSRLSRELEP
# Sequence of Glucocorticoid receptor (Homo sapiens) (P04150 whole entry, looked up, the tested form may be a part): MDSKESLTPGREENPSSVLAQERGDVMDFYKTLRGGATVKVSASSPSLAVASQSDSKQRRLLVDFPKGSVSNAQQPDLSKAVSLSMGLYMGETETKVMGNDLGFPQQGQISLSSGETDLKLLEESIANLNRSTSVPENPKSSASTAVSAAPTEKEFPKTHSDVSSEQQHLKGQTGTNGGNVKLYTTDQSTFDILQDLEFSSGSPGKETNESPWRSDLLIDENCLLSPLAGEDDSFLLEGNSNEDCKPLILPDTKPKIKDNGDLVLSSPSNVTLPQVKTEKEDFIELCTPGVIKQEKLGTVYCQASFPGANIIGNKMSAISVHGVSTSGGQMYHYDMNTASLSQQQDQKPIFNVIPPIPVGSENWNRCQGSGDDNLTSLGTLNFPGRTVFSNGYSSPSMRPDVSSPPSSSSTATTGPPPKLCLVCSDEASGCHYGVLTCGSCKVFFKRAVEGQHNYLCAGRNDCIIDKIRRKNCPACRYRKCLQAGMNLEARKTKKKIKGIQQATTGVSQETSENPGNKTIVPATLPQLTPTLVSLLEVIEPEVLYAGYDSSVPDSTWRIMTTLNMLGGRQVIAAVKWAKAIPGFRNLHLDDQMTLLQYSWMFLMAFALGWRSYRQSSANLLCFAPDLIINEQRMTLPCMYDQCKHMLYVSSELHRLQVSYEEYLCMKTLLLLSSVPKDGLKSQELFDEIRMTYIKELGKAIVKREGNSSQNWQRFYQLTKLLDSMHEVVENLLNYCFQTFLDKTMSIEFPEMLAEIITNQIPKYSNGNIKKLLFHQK
# Sequence of Rap guanine nucleotide exchange factor 4 (Homo sapiens) (Q8WZA2 whole entry, looked up): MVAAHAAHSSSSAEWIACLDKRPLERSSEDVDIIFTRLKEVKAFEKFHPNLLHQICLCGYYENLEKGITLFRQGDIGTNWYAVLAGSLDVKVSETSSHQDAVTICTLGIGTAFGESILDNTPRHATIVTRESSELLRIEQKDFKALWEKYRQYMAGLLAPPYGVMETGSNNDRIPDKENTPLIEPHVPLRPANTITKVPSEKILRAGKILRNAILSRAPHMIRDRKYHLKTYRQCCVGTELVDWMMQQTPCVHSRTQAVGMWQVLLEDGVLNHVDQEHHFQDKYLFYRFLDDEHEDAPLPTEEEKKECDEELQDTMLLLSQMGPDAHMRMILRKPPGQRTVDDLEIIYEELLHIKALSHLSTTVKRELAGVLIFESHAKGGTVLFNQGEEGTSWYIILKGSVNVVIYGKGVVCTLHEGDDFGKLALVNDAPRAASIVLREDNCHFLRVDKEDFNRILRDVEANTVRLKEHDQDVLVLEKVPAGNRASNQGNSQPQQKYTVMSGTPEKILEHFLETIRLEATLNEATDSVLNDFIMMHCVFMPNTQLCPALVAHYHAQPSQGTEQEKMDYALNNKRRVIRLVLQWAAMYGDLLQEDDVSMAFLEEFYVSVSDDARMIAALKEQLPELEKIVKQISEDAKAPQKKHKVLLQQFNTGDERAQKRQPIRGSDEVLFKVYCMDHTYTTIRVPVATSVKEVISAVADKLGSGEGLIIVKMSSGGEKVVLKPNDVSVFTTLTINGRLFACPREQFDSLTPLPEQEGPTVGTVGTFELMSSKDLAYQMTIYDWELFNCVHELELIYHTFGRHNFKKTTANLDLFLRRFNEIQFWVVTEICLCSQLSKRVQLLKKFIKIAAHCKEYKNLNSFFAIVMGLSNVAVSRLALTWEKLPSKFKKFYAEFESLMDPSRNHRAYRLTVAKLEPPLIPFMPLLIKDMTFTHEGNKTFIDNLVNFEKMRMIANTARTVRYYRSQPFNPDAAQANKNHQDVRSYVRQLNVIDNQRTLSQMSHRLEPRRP
# Sequence of Cytochrome P450 3A4 (Homo sapiens) (P08684 whole entry, looked up): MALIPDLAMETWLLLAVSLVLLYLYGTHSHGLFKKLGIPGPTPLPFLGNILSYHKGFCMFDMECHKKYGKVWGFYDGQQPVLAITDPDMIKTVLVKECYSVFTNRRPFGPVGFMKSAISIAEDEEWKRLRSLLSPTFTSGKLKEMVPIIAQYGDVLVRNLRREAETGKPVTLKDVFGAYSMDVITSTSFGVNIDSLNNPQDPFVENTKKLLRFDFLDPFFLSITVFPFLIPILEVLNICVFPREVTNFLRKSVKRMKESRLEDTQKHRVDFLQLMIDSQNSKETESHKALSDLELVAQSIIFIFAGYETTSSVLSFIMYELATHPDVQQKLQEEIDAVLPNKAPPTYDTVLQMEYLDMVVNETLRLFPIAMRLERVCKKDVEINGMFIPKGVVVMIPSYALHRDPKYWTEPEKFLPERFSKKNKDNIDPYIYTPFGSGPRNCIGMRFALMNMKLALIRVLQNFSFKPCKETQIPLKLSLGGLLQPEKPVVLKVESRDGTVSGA
# Sequence of DNA dC->dU-editing enzyme APOBEC-3G (Homo sapiens) (Q9HC16 whole entry, looked up): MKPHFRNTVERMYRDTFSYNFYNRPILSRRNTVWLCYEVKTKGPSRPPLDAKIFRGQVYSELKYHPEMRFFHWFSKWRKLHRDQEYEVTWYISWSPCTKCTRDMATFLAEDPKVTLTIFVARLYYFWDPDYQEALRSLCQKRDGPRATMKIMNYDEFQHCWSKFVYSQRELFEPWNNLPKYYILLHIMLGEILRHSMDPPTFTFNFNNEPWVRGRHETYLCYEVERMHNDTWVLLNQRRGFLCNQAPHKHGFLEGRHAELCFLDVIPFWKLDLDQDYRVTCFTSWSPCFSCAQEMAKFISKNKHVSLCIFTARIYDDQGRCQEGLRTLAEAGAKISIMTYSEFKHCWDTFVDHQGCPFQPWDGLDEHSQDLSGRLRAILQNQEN
compound,measurement,setting,value
COc1ccc(-c2nc(C(=O)N3CCN(C)CC3)sc2-c2ccc(OC)cc2)cc1,Potency,[1],> 46 µM
same,Potency,[2],> 46 µM
same,Potency,[3],inactive
same,Potency,[4],inactive
same,Potency,[5],inactive
same,Potency,Furin (Homo sapiens),13.5 µM (active)
same,Potency,[6],26.7 µM (active)
same,Potency,[7],inactive
same,Potency,[8],inactive
same,Potency,[9],inactive
same,Potency,[10],inactive
same,outcome,[11],inactive
same,Potency,[12],inactive
CCOC(=O)c1ccc(Nc2nc3ccccc3nc2NS(=O)(=O)c2ccc(Cl)cc2)cc1,Potency,Furin (Homo sapiens),inactive
same,Potency,[13],3.16 µM (active)
same,Potency,[7],3.55 µM (active)
same,Potency,[14],inactive
O=C(O)Cn1nnc(-c2ccc(OCc3cccc(C(F)(F)F)c3)cc2)n1,Potency,Furin (Homo sapiens),inactive
same,Potency,[13],25.1 µM (active)
same,Potency,[15],inactive
same,Potency,[7],8.91 µM (active)
same,Potency,[16],112 µM (active)
same,Potency,[17],inactive
O=C(Nc1ccc(C(=O)OCc2cc(=O)n3c4c(sc3n2)CCCC4)cc1)c1cccc(F)c1,Potency,Furin (Homo sapiens),46.9 µM (active)
same,Potency,[13],inactive
same,Potency,[7],inactive
O=C(O)c1ccc(NC(=O)c2cn(-c3ccccc3)nc2-c2ccc(Br)cc2)cc1,Potency,Furin (Homo sapiens),inactive
same,Potency,[13],8.91 µM (active)
same,Potency,[7],6.31 µM (active)
same,Potency,[14],44.7 µM (active)
same,Potency,[16],35.5 µM (active)
O=C(O)c1ccc(C2Nc3ccccc3-c3nnc(SCc4ccc(Cl)cc4)nc3O2)cc1 (stereo not drawn),Potency,Furin (Homo sapiens),inactive
same,Potency,[13],20 µM (active)
same,Potency,[15],inactive
same,Potency,[14],316 µM (active)
same,Potency,[16],89.1 µM (active)
same,Potency,[17],inactive
O=C(O)c1cc(-c2ccc(C(F)(F)F)cc2)nc2n[nH]c(-c3ccccc3)c12,Potency,Furin (Homo sapiens),52.7 µM (active)
same,Potency,[13],63.1 µM (active)
same,Potency,[15],inactive
same,Potency,[7],50.1 µM (active)
same,Potency,[14],inactive
same,Potency,[16],141 µM (active)
same,Potency,[17],inactive
Cc1c(Cl)cccc1NS(=O)(=O)c1ccc(NS(=O)(=O)c2ccc3c(c2)OCCO3)cc1,Potency,Furin (Homo sapiens),inactive
same,Potency,[13],44.7 µM (active)
same,Potency,[7],25.1 µM (active)
same,Potency,[14],141 µM (active)
same,Potency,[16],39.8 µM (active)
CCOC(=O)c1ccc(NC(=O)c2ccc3c(c2)CCN3S(=O)(=O)c2ccc(Cl)cc2)cc1,Potency,Furin (Homo sapiens),inactive
same,Potency,[13],inactive
same,Potency,[7],inactive
O=C(Nc1ccccc1)c1ccc2c(O)c(S(=O)(=O)c3ccc(Cl)cc3)c(=O)[nH]c2c1,Potency,Furin (Homo sapiens),inactive
same,Potency,[13],22.4 µM (active)
same,Potency,[15],inactive
same,Potency,[7],14.1 µM (active)
same,Potency,[14],398 µM (active)
same,Potency,[17],inactive
CCCc1nn2c(=O)cc(COC(=O)c3ccccc3NC(=O)c3ccc(Cl)cc3)nc2s1,Potency,Furin (Homo sapiens),41.8 µM (active)
same,Potency,[13],inactive
same,Potency,[7],inactive
CCc1ccc(S(=O)(=O)Nc2cc3c(C(=O)OCc4ccccc4)c(C)oc3c3ccccc23)cc1,Potency,Furin (Homo sapiens),inactive
same,Potency,[13],inactive
same,Potency,[7],inactive
Cc1ccc(-c2nnc(Nc3ccc(O)cc3)c3ccccc23)cc1S(=O)(=O)NCc1nc2ccccc2[nH]1,Potency,Furin (Homo sapiens),inactive
same,Potency,[13],inactive
same,Potency,[7],inactive
Cc1ccc2nc(-c3ccc(N=Nc4cc(S(=O)(=O)O)c5ccccc5c4O)cc3)sc2c1S(=O)(=O)O,Potency,Furin (Homo sapiens),59.1 µM (active)
same,Potency,[13],3.16 µM (active)
same,Potency,[15],inactive
same,Potency,[14],inactive
same,Potency,[16],15.8 µM (active)
same,Potency,[17],inactive

# From PubChem BioAssay (NCATS)
